Source: PubChem BioAssay (EPA / NIEHS)
A structure can be active in one record and inactive in another. The source made the active and inactive calls. Rule for the calls: active = hit-call score of the fitted dose curve at least 0.9, where 1 is the maximum; inactive = score below 0.9.

read-out: Matrix Metallopeptidase 1 (MMP1), MMP1 (gene 4312); assay: BSK_BE3C_MMP1: BioMAP Diversity Plus: BE3C Assay for Matrix Metallopeptidase 1 (MMP1) Biomarker Activity (AID 2283024); conditions: primary human bronchial epithelial cells; actives raise or lower the signal
Experimental: BSK_BE3C is a cell-based, multiplexed-readout assay that uses bronchial epithelial cell, a human lung primary cell, with measurements taken at 24 hours after chemical dosing in a 96-well plate.BSK_BE3C_MMP1 is an assay component measured in the BSK_BE3C assay. It measures MMP-1 antibody related to regulation of gene expression using ELISA technology.Data from the assay component BSK_BE3C_MMP1 was analyzed into 1 assay endpoint. This assay endpoint, BSK_BE3C_MMP1, was analyzed with bidirectional fitting relative to DMSO as the negative control and baseline of activity. Using a type of binding reporter, gain or loss-of-signal activity can be used to understand changes in the signaling as they relate to the gene MMP1. Furthermore, this assay endpoint can be referred to as a primary readout, because this assay has produced multiple assay endpoints where this one serves a signaling function. To generalize the intended target to other relatable targets, this assay endpoint is annotated to the protease intended target family, where the subfamily is matrix metalloproteinase.
The levels of cell surface (or secreted, indicated by the prefix "s") biomarker endpoints were measured by ELISA. Overt cytotoxicity to cells in confluent adherent cultures (all systems other than the BT system) was assessed by measuring total protein levels using sulforhodamine B (SRB) staining in parallel cultures at the time of biomarker measurements, indicated as SRB endpoints. For proliferation assays for adherent cell types, individual cell types are cultured at sub-confluence and relative cell numbers quantified by SRB staining at time points optimized for each system (48 h: 3C and CASM3C systems; 72 h: BT and HDF3CGF systems; 96 h: SAg system). SRB was performed by staining cells with 0.1% SRB after fixation with 10% TCA and reading wells at 560 nm.Viability and proliferation of PBMC (T cells) was quantified by Alamar Blue reduction for the SAg and BT systems. For PBMC viability (referred to as PBMC Cytotoxicity within the assay endpoint names), cells were plated (75,000/well in a 96-well plate) and then chemical samples added for 1 h before addition of activators, SEB and TSST-1 (20 ng/mL final concentration each). Cells were incubated for 90 h. Then, Alamar Blue (20 uL/well) (Invitrogen, Cat DAL1100) was added for 6 h, and the plates were read with a fluorescence microplate reader at 546/580 nm (excitation/emission). For PBMC proliferation, cells were plated and activated as above but incubated for only 16 h prior to addition of Alamar Blue. Plates were read after 6 h.

Structure (SMILES) | outcome | AC50
OC1CCCCC1 | inactive | 
CCc1nn(C2CCCCC2)c2cc(C3(C#N)CCC(C(=O)O)CC3)ccc12 (stereo not given) | inactive | 
Oc1cc2ccccc2c2ccccc12 |  | 27.9 µM (active)
CCC(=C(c1ccc(O)cc1)c1ccc(OCCN(C)C)cc1)c1ccccc1 |  | 12.2 µM (active)
C[C@@H]1C[C@H]2[C@@H]3CCC4=CC(=O)C=C[C@]4(C)[C@@]3(F)[C@@H](O)C[C@]2(C)[C@@]1(O)C(=O)COP(=O)(O)O | inactive | 0.1 µM (active)
NC(=O)N1C(=O)C(C(=O)c2cc(Cl)cs2)c2cc(F)c(Cl)cc21 (stereo not given) |  | 2.77 µM (active)
NCC(F)(F)C(F)(F)C(F)(F)C(F)(F)C(F)(F)C(F)(F)C(F)(F)F | inactive | 
CCCOc1sc(C(=O)N2CCC(c3cc(CN)ccc3F)CC2)c(C)c1Br |  | 11.1 µM (active)
OCCC(F)(F)C(F)(F)C(F)(F)C(F)(F)C(F)(F)C(F)(F)F | inactive | 
O=C(OCCOCCOC(=O)c1ccccc1)c1ccccc1 | inactive | 
O=c1c(-c2ccc(O)cc2)coc2cc(O)ccc12 | inactive | 
CC(C)(C)CC(C)(C)c1ccc(O)c(-n2nc3ccccc3n2)c1 | inactive | 
O=C(O)Cc1cc(I)c(Oc2cc(I)c(O)c(I)c2)c(I)c1 | inactive | 
CC(C)CCCCCCOC(=O)CCCCC(=O)OCCCCCCC(C)C | inactive | 
Nc1cccc2c(N)cccc12 | inactive | 
CCc1ccc(CCOc2ccc(CC3SC(=O)NC3=O)cc2)nc1 (stereo not given) | inactive | 
c1ccc2c(c1)Cc1ccccc1-2 | inactive | 
COCC(C)O (stereo not given) | inactive | 
c1ccc2c(c1)ccc1ccccc12 | inactive | 
Cc1cc(C)c(O)c(C)c1 | inactive | 

Structure (SMILES) | outcome | AC50
CCCCCCC(=O)O | inactive | 
OC1CCC(C2CCCCC2)CC1 (stereo not given) | inactive | 
C#C[C@]1(O)CC[C@H]2[C@@H]3CCC4=CC(=O)CC[C@@H]4[C@H]3CC[C@@]21C | inactive | 
CN1CCC[C@H]1c1cccnc1 | inactive | 
COCC(C)OCC(C)O (stereo not given) | inactive | 
O=C(O)c1ccccc1C(c1ccc(O)cc1)c1ccc(O)cc1 | inactive | 
O=[N+]([O-])c1ccc(O)cc1 | inactive | 
CCOC(=O)CC(O)(CC(=O)OCC)C(=O)OCC | inactive | 
CCCCOCCO | inactive | 
CCCCCCCCCCCCN1CCCC1=O |  | 31.7 µM (active)
CCCCCCCCCCCCCCCS(=O)(=O)Oc1ccccc1 | inactive | 
CC(O)CO (stereo not given) | inactive | 
Oc1cccc(O)c1 | inactive | 
CN(C)C=O | inactive | 
CCCCCCCCCCCCc1ccccc1S(=O)(=O)O |  | 28.8 µM (active)
CN1CCN(c2ccccc2/C=C2\SCCN(c3ccc(Cl)c(Cl)c3)C2=O)CC1 |  | 32 µM (active)
ClC1=C(Cl)C(Cl)(Cl)C(Cl)=C1Cl |  | 10.7 µM (active)
CC(=O)CC(C)(C)O | inactive | 
CCCCCCCC(=O)O | inactive | 
